Screening results from PubChem BioAssay.
Rows were chosen to be rich in hits. Some 0.92% of all compounds tested hit in one or more screens of this group.
LmPK inhibitor – qHTS Assay for Inhibitors of Leishmania Mexicana Pyruvate Kinase (LmPK). Q27686. purified LmPK, Kinase-Glo ATP luminescence, 1 h. Potency, µM (top dose mostly 57.5 µM), hits mostly inhibitors. actives 0.37% (n = 290,000). AID 1721, 2009
Target sequence (Q27686 whole entry, looked up): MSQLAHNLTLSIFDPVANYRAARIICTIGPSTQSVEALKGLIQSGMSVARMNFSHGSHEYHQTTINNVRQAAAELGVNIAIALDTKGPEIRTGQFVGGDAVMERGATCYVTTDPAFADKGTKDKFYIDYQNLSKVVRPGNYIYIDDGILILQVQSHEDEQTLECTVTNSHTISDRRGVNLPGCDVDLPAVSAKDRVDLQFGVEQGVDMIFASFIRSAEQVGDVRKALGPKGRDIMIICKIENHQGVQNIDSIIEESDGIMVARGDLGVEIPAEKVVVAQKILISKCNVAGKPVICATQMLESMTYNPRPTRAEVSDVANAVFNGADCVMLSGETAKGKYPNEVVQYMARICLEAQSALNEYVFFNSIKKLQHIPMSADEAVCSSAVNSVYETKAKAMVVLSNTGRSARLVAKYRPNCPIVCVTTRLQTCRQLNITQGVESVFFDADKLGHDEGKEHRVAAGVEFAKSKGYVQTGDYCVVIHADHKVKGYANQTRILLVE
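In 50 mM imidazole pH 7.2 with 7 mM MgCl2, LmPK (0.1 nM) turned over PEP (0.5 mM) and ADP (0.1 mM) for 1 h at room temperature. Luciferase read-out of ATP.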
NS1 inh – qHTS Assay for Inhibitors of Influenza NS1 Protein Function; Potency, µM (top dose mostly 46.1 µM); actives 0.4% (n = 270,000); calls by dose curve; also: actives are rising curves; nearly all actives have a fitted effect of over 50% in size
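Recovery from NS1-induced slow growth read by OD600 in budding yeast switched to galactose assay medium (pH 6.0, -URA) at 1:100 dilution. Compound 23 nl per well; the matching strain lacking NS1 serves as control.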
AMA1 RON2 block – qHTS for Inhibitors of AMA1-RON; Towards Development of Antimalarial Drug Lead: Primary Screen | AID 720542, 2013 | actives 0.2% (n = 360,000) | Potency, µM (titrated, usually from 58.2 µM), most hits filed as inhibitors | Plasmodium falciparum AMA1 (3D7) - RON2 peptide interaction | AlphaScreen AMA1-biotinylated RON2 peptide binding; also: nearly all actives have a fitted effect of over 45% in size
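AMA1 (3D7) with his tag at 25 nM final met compounds first, then biotinylated RON2 peptide at 25 nM; detection used donor plus acceptor beads, 10 µg/mL apiece, read by AlphaScreen after 30 min at room temperature.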
Tb PYK inh – qHTS of Trypanosoma Brucei Inhibitors. pyruvate kinase (Trypanosoma brucei), Q57TT1. TbPYK enzyme, Kinase-Glo Plus ATP luminescence, 45 min. Potency, µM (titrated, usually from 76.8 µM), most hits filed as inhibitors. actives 0.12% (n = 410,000). AID 624173, 2012; also: nearly all actives have a fitted effect of over 50% in size
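T. brucei PYK with substrate was exposed to pin-transferred compounds across a concentration series, then started with 130 uM ADP (final). After 45 min at room temperature, Kinase-Glo Plus luminescence was read, normalized and curve-fitted.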
RE007 growth inh – qHTS Assay for Inhibitors of the HIV-1 protein Vpr. S. pombe RE007 Vpr strain, BacTiter-Glo ATP luminescence, 24 h. Potency, µM (series often up to 92.2 µM), most hits filed as inhibitors. actives 0.21% (n = 360,000). AID 651644, 2012; active = well fitted falling curve with a large enough effect; inconclusive = small, poorly fitted or top-dose-only effect; inactive = no such curve, though single readings can be large or run the other way; also: nearly all actives have a fitted effect of over 50% in size
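Fission yeast strain RE007, carrying one chromosomally integrated HIV-1 vpr copy, was seeded at OD 0.01 in PMG+AL medium with 23 nL pinned compound. After 24 h at 30 °C and 99% humidity, viability was read by BacTiter-Glo luminescence.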
Flu NS1 inh – Assay for Inhibitors of Influenza NS1 Protein Function: Hit Validation | AID 492980, 2010 | shares compounds with NS1 inh | 1,400 tested, under 10 active | activity change, negative = inhibition, % at 32.9 µM | influenza NS1 function cell assay, 15-point titration; calls by dose curve
PR8 titer – Assay for Inhibitors of Influenza NS1 Protein Function: Influenza virus replication assay in MDCK cells infected with virus A/PR/8/34; virus titer (log TCID50), log10 TCID50 at 5 µM; actives 30% (n = 95); shares compounds with NS1 inh; MDCK infected influenza A/PR/8/34, virus titer TCID50; hits give low values; call rule not given here
Each line names hits and unclear results; the compound was inactive in the other large screens (follow-up assays come after a bar, where shown). Unless noted, calls follow the shape of the dose curve; as a rule, active = well fitted curve in the direction sought with a large enough effect; inconclusive = small, poorly fitted or top-dose-only effect, or another doubt; inactive = no such curve, though single readings can be large; an effect the other way counts as inactive or inconclusive.

Cc1cc(N2CCN(C)CC2)nc(-c2ccccc2O)n1	none
Cc1ccc(C(=O)CSc2nnc(CNc3nc(-c4ccccc4)cs3)n2C)cc1	NS1 inh 3.2µM | Flu NS1 inh inactive
Cc1ccc(NC(=S)/N=C(\N)Nc2nc(C)c3ccccc3n2)cc1C	NS1 inh 11µM | Flu NS1 inh inactive
CN1CCN(C(=O)c2cnn3c(C(F)(F)F)cc(-c4cccs4)nc23)CC1	none
C=C1C(=O)C=C[C@]2(C)C[C@@H]3OC(=O)[C@](C)(O)[C@H]3C[C@@H]12	NS1 inh inconclusive | Flu NS1 inh inactive
CN1c2ccccc2-c2nc(SCC(=O)Nc3ccccc3)ncc2S1(=O)=O	none (no result: LmPK inhibitor, NS1 inh, AMA1 RON2 block, RE007 growth inh)
COc1ccc(Oc2nc(C)cc(C)c2C#N)cc1	NS1 inh inconclusive | Flu NS1 inh inactive
COc1ccc(NC(=S)Nc2cccc(S(=O)(=O)N3CCCCC3)c2)cc1	NS1 inh 13µM | Flu NS1 inh inactive
CCOC(=O)C1=C(CSc2nc3c(cc2C#N)CN(C)CC3)OC(N)=C(C#N)C1c1ccccc1 (stereo unspecified)	none
CC1(C)OC(=O)C(=CNCC(O)c2ccccc2)C(=O)O1 (stereo unspecified)	NS1 inh 16µM | Flu NS1 inh inactive
COc1cc(C2C(=O)N(C3CCCCCC3)CC(=O)N2Cc2ccccc2)ccc1OC(C)C (stereo unspecified)	none (no result: LmPK inhibitor, NS1 inh, AMA1 RON2 block, RE007 growth inh)
CCCC(=O)Nc1ccc(Cl)c(NC(=S)NC(=O)c2cc3ccccc3o2)c1	NS1 inh inconclusive | Flu NS1 inh inactive
NC(=O)C1CCN(c2nc(C3CC3)nc3c2nnn3Cc2ccccc2Cl)CC1	none
CCOc1ccc2c(c1)C(c1ccccc1)=NNC(c1ccccc1)=N2	NS1 inh 11µM | Flu NS1 inh inactive
CC(=O)c1ccc(NC(=O)COC(=O)c2c3c(nc4ccccc24)/C(=C\c2cccs2)CCC3)cc1	NS1 inh inconclusive | Flu NS1 inh inactive
COc1ccc(Nc2nc(C)cc(C)c2C#N)cc1	none
C[C@@H](C(=O)Nc1ccc2ccccc2c1)[C@H]1C[C@]1(C)[C@H](NS(=O)(=O)c1ccc(-c2ccccc2)cc1)c1ccccc1	NS1 inh inconclusive
Cc1nc2ccc(-c3nc4ccccc4[nH]3)cc2[nH]1	NS1 inh inconclusive | Flu NS1 inh inactive
C[C@H](NC(=O)c1nc[nH]c1C(=O)N[C@@H](Cc1ccccc1)C(=O)OCc1ccccc1)C(=O)OC(C)(C)C	NS1 inh 10µM | Flu NS1 inh inactive
Nc1c(S(N)(=O)=O)cc(S(N)(=O)=O)cc1S(N)(=O)=O	none (no result: LmPK inhibitor, AMA1 RON2 block, Tb PYK inh, RE007 growth inh)
O=C(c1cc(NC(=O)C23CC4CC(CC(C4)C2)C3)cc(NC(=O)C23CC4CC(CC(C4)C2)C3)c1)N1CCCCC1	NS1 inh 11µM | Flu NS1 inh inactive
O=[N+]([O-])c1ccc(Nc2ccccc2)c2nonc12	AMA1 RON2 block inconclusive (no result: RE007 growth inh)
O=C(Cc1cccc2ccccc12)N/N=C/c1ccc(Sc2nc3ccccc3s2)o1	NS1 inh 10µM | Flu NS1 inh inactive
N#C/C(=C\c1cn(CCOc2ccccc2)c2ccccc12)C(=O)NCc1ccco1	NS1 inh inconclusive | Flu NS1 inh inactive
Cc1cccc(-n2c(=S)[nH]c3c(oc4ccccc43)c2=O)c1	NS1 inh inconclusive (no result: RE007 growth inh) | Flu NS1 inh inactive
O=C(NCc1ccc2c(c1)OCO2)C12CN(Cc3ccccc3)CC1C(c1cccc([N+](=O)[O-])c1)=NO2 (stereo unspecified)	NS1 inh 13µM | Flu NS1 inh inactive
Cc1ccc2c(c1)C(c1ccccc1)N(C(=O)c1ccc(Br)o1)CC(=O)N2 (stereo unspecified)	none
Cc1ccc(CCN2CC(C(=O)NCc3ccco3)CC2=O)cc1 (stereo unspecified)	NS1 inh inconclusive | Flu NS1 inh inactive
Cc1cc(C)cc(NC(=S)/N=C(\N)Nc2nc(C)c3ccccc3n2)c1	none
O=C(NCC1CCCCC1)C12CN(Cc3ccccc3)CC1C(c1cccc([N+](=O)[O-])c1)=NO2 (stereo unspecified)	none
C/C(=C(/CCOC(=O)C(C)C)SS/C(CCOC(=O)C(C)C)=C(\C)N(C=O)Cc1cnc(C)nc1N)N(C=O)Cc1cnc(C)nc1N	none (no result: LmPK inhibitor, NS1 inh, AMA1 RON2 block, RE007 growth inh)
N#CCC(=O)NN=C1CCCCCCCCCCC1	NS1 inh 1.8µM | Flu NS1 inh inactive
CCOC(=O)CN1CC23C=CC(O2)C(C(=O)Nc2ccc(OC)cc2OC)C3C1=O (stereo unspecified)	NS1 inh 3.2µM | Flu NS1 inh inactive
COc1ccc(S(=O)(=O)n2nc(OC(=O)c3c(-c4ccccc4Cl)noc3C)cc2N)cc1	NS1 inh 10µM | Flu NS1 inh inactive
COc1ccc(CCNC(=O)Cn2cc(S(=O)(=O)Cc3ccc(F)cc3)c3ccccc32)cc1OC	none (no result: LmPK inhibitor, NS1 inh, AMA1 RON2 block, RE007 growth inh)
Cc1ccc(-c2cc(-c3ccc4c(c3)NC(=O)CO4)nc3c2COc2ccccc2-3)cc1	none (no result: LmPK inhibitor, NS1 inh, AMA1 RON2 block, RE007 growth inh)
COC(=O)C(O)(c1c(C)[nH]n(-c2ccccc2)c1=O)C(F)(F)F (stereo unspecified)	NS1 inh 8.9µM, RE007 growth inh inconclusive | Flu NS1 inh inconclusive
CC1Oc2ccccc2N(CC(=O)N2CCCCC2)C1=O (stereo unspecified)	NS1 inh 10µM | Flu NS1 inh inactive
COc1ccc(C(=O)N2CCc3cc(OC)c(OC)cc3C2COc2ccc3c(C)cc(=O)oc3c2)c(OC)c1 (stereo unspecified)	none (no result: LmPK inhibitor, NS1 inh, AMA1 RON2 block, RE007 growth inh)
CCC(C)n1c(SCc2ccc(F)cc2Cl)nc2ccsc2c1=O (stereo unspecified)	none (no result: LmPK inhibitor, NS1 inh, AMA1 RON2 block, RE007 growth inh)
Cc1cc(C)cc(N(C(=O)CNS(=O)(=O)c2ccccc2)C(C(=O)NCc2ccccc2)c2ccc(C)o2)c1 (stereo unspecified)	NS1 inh 10µM | Flu NS1 inh inactive
O=C(CSc1nc2ccccc2c(=O)n1-c1ccc(F)cc1)Nc1ccc2c(c1)CCC2	NS1 inh inconclusive
COc1cccc(NC(=S)N2CCc3cc(OC)c(OC)cc3C2COc2ccc3c(C)cc(=O)oc3c2)c1 (stereo unspecified)	NS1 inh 8.9µM | Flu NS1 inh inactive
CCC1CN(C(=O)N2CCC(C(=O)N3CCN(c4ccccc4F)CC3)CC2)c2ccccc2O1 (stereo unspecified)	none (no result: LmPK inhibitor, NS1 inh, AMA1 RON2 block, RE007 growth inh)
COC(=O)CC1Oc2ccc(C)cc2-n2cc(-c3ccc(C)cc3)nc21 (stereo unspecified)	none (no result: LmPK inhibitor, NS1 inh, AMA1 RON2 block, RE007 growth inh)
CC1=Nc2cc(C(=O)NCCc3ccc(Cl)cc3)ccc2Sc2c(C)ccc(C)c21	none (no result: LmPK inhibitor, NS1 inh, AMA1 RON2 block, RE007 growth inh)
COc1ccccc1CNc1cc(C)nc2nc(-c3ccc(C)cc3)nn12	none (no result: LmPK inhibitor, NS1 inh, AMA1 RON2 block, RE007 growth inh)
Fc1ccc(Cl)cc1/C=N/n1cnnc1SCc1ccccc1	none
Cc1nc2nc(SCC(=O)N(C)Cc3ccccc3)nn2c(C)c1Cc1ccccc1Cl	none (no result: LmPK inhibitor, NS1 inh, AMA1 RON2 block, RE007 growth inh)
COc1ccc(-c2cc(C(=O)OC(C)C(=O)Nc3c(C)n(C)n(-c4ccccc4)c3=O)c3ccccc3n2)cc1 (stereo unspecified)	none
